GPR151 activ: activates the human receptor GPR151 | Q8TDV0 | PathHunter beta-arrestin GPR151 cells, luminescence | activation, % at 11.2 µM | 650,000 compounds, 1% hits | AID 1508602; in the data active = activation above about 4.9%;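 note: 0% = median of compound wells and 100% = cells with positive control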
Target sequence (Q8TDV0 whole entry, looked up): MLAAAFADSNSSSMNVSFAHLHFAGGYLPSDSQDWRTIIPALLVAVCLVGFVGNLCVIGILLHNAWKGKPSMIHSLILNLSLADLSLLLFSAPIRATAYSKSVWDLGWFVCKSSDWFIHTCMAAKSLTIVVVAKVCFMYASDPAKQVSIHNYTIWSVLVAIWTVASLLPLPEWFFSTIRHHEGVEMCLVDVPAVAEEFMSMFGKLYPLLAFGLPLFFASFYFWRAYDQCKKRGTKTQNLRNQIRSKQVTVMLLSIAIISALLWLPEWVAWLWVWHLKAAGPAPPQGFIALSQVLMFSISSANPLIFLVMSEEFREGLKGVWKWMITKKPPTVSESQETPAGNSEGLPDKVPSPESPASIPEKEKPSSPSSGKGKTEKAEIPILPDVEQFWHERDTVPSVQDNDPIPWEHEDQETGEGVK
TEAD-YAP inh: TEAD-YAP interaction inhibition; HEK-TIYL cells, TEAD-Gal4/YAP UAS-luciferase luminescence; inhibition, % at 9.12 µM; 640,000 compounds, 1.4% hits; AID 1259422; in the data active = inhibition above about 32%;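 note: 0% = median of test compound wells and 100% = reference inhibitor wells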
MITF primary: human MITF inhibition, primary screen. O75030. 650,000 compounds, 0.91% hits. AID 1259374. inhibition, % at 2.6 µM. AlphaScreen MITF homodimerization, bead proximity signal; in the data active = inhibition above about 50%;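 note: 0% = vehicle wells with protein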
FBW7 activator: human FBW7 E3 ligase activation, primary screen | AlphaScreen FBW7–phospho-cyclin E peptide binding, activator screen | AID 1259310 | Q969H0 | 650,000 compounds, 0.13% hits | normalized activity (activation), % at 26.1 µM; in the data active = normalized activity above about 1.9%;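 note: purified mutant Fbw7 with reduced substrate affinity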
GPR151 confirm: confirmation of human GPR151 activators. shares compounds with GPR151 activ. activation, % at 11.2 µM. GPR151 PathHunter beta-arrestin cells, luminescence, 90 min; % of EA-reagent control over plate median. 6,700 tested, under 10 active;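 active = mean percent activation across replicates above the confirmation screen cutoff of 4.91%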
GPR119 ag: counter-screen for GPR151 activators: effect on human GPR119 | shares compounds with GPR151 activ | GPR119 PathHunter beta-arrestin cells, luminescence, 90 min; 0 = compound-well median, 100 = enzyme-acceptor control | activation, % at 11.2 µM | 6,700 compounds, 0.3% hits | AID 1508611;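 active = mean percent activation in the counterscreen above 29.09%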;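 note: counterscreen on off-target GPR119 to flag nonselective hits from the GPR151 activator screen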
* = called active by the depositor; . = not tested or not shown; ! = repeats disagree. This is a sample that favours compounds with a hit; in the whole collection about 3.5% have one here.

SMILES	GPR151 activ	TEAD-YAP inh	MITF primary	FBW7 activator	GPR151 confirm	GPR119 ag
COC(=O)c1sc2ccccc2c1NC(=O)c1ccc(Oc2ccccc2)cc1	10*	3	-13	0	0	0
CCCn1cc(SCC(=O)Nc2ccc(OCC)cc2)c2ccccc21	0	20	-11	0	.	.
Cc1ccc(S(=O)(=O)N2CCC(c3nc(-c4ccccc4C)no3)CC2)cc1	6.2*	14	13	0	0	-10
O=C(/C=C/c1ccc(OCc2ccccc2)cc1)NCc1ccco1	8.0*	14	3	0	0	0
COc1cccc(C=O)c1OC(=O)c1ccc2ccccc2c1	1	-17	19	1	.	.
CCCCC[C@H](O)/C=C/[C@H]1C=CC(=O)[C@@H]1CCCCCCC(=O)O	3	.	-12	.	.	.
O=C(Nc1nc2ccccc2s1)c1cc(=O)c2ccccc2o1	-2	-63	-6	0	.	.
c1ccc(NC2=NCCC2)cc1	7.1*	8	-1	0	0	-6
COc1cc2[nH]c(=S)nc(NCC(OC)OC)c2cc1OC	5.5*	2	25	0	0	0
CC(C)N(CCNC1CCS(=O)(=O)C1)C(C)C (centres undefined)	8.4*	-3	6	0	0	9
CCc1nnc2n1N(C(C)=O)C(c1ccc(Cl)c(Cl)c1)=C(C(C)=O)S2	7.1*	17	11	0	1	2
Cc1ccc(C(=O)N/C(=C\c2ccc(F)cc2)C(=O)NCCCn2ccnc2)cc1	-1	-1	-1	0	.	.
CN1C(=N)N(c2nc(N(C)C)nc(N(C)C)n2)CC1=O	1	2	-3	0	.	.
CC(=O)N1CCN(Cc2nc3cc(NC(=O)c4ccc(Cl)cc4)ccc3n2C)CC1	5.4*	-5	0	0	0	1
Cc1ccccc1Nc1nc(N)nc(COc2ccc([N+](=O)[O-])cc2Cl)n1	5.7*	-7	6	0	0	3
O=C(c1ccc2nc(-c3cccs3)c(-c3cccs3)nc2c1)N1CCOCC1	-1	3	-7	0	.	.
CCOC(=O)C1CCCN(c2ncnc3scc(-c4ccccc4)c23)C1 (centres undefined)	1	-19	4	0	.	.
Cc1cc(OCC(=O)NN2CCOCC2)ccc1[N+](=O)[O-]	5.0*	-4	-10	0	0	5
CCCCc1ccc(C(=O)N/C(=C\c2ccc(C)cc2)C(=O)Nc2ccc(C)c(Cl)c2)cc1	0	-2	5	0	.	.
CCOc1ccccc1C1CC(=O)NC(SCC)=C1C#N (centres undefined)	0	7	12	0	.	.
Cc1ccc(-n2nc(C)cc2/N=C/N(C)C)cc1	5.4*	3	9	0	0	0
CC(=O)N1C(=O)/C(=C2\SC(=O)NC2=O)c2ccccc21	1	-11	2	0	.	.
CCN(CC(=O)Nc1ccccc1C(F)(F)F)CC(=O)Nc1cccc2ccccc12	2	28	-1	0	.	.
C=CCSc1nc2c(c(=O)[nH]1)C(c1ccccc1)C(C(=O)OC)=C(C)N2 (centres undefined)	1	0	7	0	.	.
CSc1nnc(NC(=O)c2ccccc2[N+](=O)[O-])s1	-1	-18	1	0	.	.
SMILES	GPR151 activ	TEAD-YAP inh	MITF primary	FBW7 activator	GPR151 confirm	GPR119 ag
CCN(CC)c1nc(Nc2ccccc2)nc(Nc2ccc(-n3ccnc3)cc2)n1	6.6*	-6	8	0	0	4
C=CCOc1ccc(/C=N/NC(=O)CSc2nc(C)cc(C)n2)cc1OCC	12*	4	12	0	1	4
O=C(/C=C\c1ccc([N+](=O)[O-])cc1)Nc1nnc(-c2ccccc2)o1	0	-6	0	0	.	.
CC(=O)c1nn(-c2cccc(Cl)c2)cc1C(=O)c1cccs1	6.4*	-2	9	0	0	-8
O=C1C2CC=CCC2C(=O)N1CC(=O)N1N=C(c2ccc(Cl)cc2)CC1c1ccco1 (centres undefined)	6.6*	5	10	0	2	-6
CC(=O)c1cccc(S(=O)(=O)NCC(F)(F)F)c1	5.5*	-3	-11	0	-1	6

Assay outcomes: PubChem, The Scripps Research Institute Molecular Screening Center
